In PubChem BioAssay (NCI):
The panel holds about 83,000 compounds, 20% with a hit somewhere; the sample as a whole holds those more often.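 Single-concentration screen, 48 h exposure, 96-well plates. Endpoint: percent growth. Below 10 = active.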 Active and inactive are the calls of the source.

The compounds below were run on HL-60(TB) leukemia (assay: NCI-60 one-dose screen, 48 h (100 = growth as untreated, 0 = no growth, -100 = all killed)). Conditions: 10 µM unless noted.

Structure (SMILES) | growth
COc1ccc(CCN2CCC(CN(C)Cc3cnn(-c4ccccc4)c3)CC2)cc1 | 6.41% (active)
OC(c1cccc(-n2ccc(C(F)(F)F)n2)c1)c1cnccc1NC1CCCCCC1 (stereo not given) | -35.7% (active)
CCCCCCCCCCC(C(O)c1ccccc1)N1CCCCC1 (stereo not given) | -28.5% (active)
CN1CCN(c2cnc(C(=O)Nc3cc(F)cc4cccnc34)cn2)CC1 | 6.72% (active)
CN(C)c1ccc(/C=C2\C=C(c3ccccc3)N(CCc3ccccc3)C2=O)cc1 | 74.5% (inactive)
CC(C)(C)[Si](C)(C)OC1[C@@H](CNC(=O)NC(=O)CCl)O[C@@H](n2cnc3c(N)ncnc32)[C@H]1O[Si](C)(C)C(C)(C)C (stereo not given in full) | -64.2% (active)
CCCCCCCCCCCCCCCCCCOc1ccccc1CCCOP(=O)(O)OCC[N+](C)(C)C | 21.9% (inactive)
CC1Cc2c(N(C)C)ncnc2N(C)c2ccc(Cl)cc21 (stereo not given) | -7.29% (active)
CC/C(=N/NC(N)=O)c1ccccc1 | 101% (inactive)
CC1CCCCN1C(=S)Nc1ccc(S(=O)(=O)N2CCCCC2)cc1 (stereo not given) | 102% (inactive)
[2H]C([2H])([2H])Oc1ccc(F)cc1/C=C/C(=O)/C=C(/C=C/c1cc(F)ccc1OC([2H])([2H])[2H])OB(F)F | 30.1% (inactive)
CN1CCC2(CC1)NC(=O)c1c(c3ccc(Cl)c(Cl)c3n1C)C2C#N (stereo not given) | 70.8% (inactive)
CCOC(=O)C(=Cc1ccc(C#N)cc1)C(=O)OCC | -33.2% (active)
ClCc1c(Cl)c(Cl)c(Cl)c(CCl)c1Cl | 80.4% (inactive)
O=C1C(Cl)=C(NCCCN(CCCNC2=C(Cl)C(=O)c3ccccc3C2=O)C2=C(Cl)C(=O)c3ccccc3C2=O)C(=O)c2ccccc21 | 37.6% (inactive)
C=C(C)[C@@H]1CCC[C@]2(C(=O)O)CC[C@]3(C)[C@@H](CC[C@@H]4[C@@]5(C)C/C(=C/c6ccncc6)C(=O)C(C)(C)[C@@H]5CC[C@]43C)[C@@H]12 | -5.12% (active)
NCCSC(C[N+](=O)[O-])c1ccccc1Cl (stereo not given) | 31.8% (inactive)
COc1cc2nc(-c3ccc(C(F)(F)F)cc3)cc(OCCCN3CCOCC3)c2cc1OC | 32.5% (inactive)
O=C(Cc1ccc2c(c1)OCCO2)Nc1nc2ccc(F)cc2s1 | 99.6% (inactive)
CN1C(=O)C(C2=NN(C=O)C(c3ccc(F)cc3)C2)C(=O)N(C)C1=O (stereo not given) | 105% (inactive)

Structure (SMILES) | growth
C=C(CNCCc1ccc(O)cc1)[C@@H]1CC[C@]2(CO)CC[C@]3(C)[C@H](CC[C@@H]4[C@@]5(C)CCC(N)C(C)(C)[C@@H]5CC[C@]43C)[C@@H]12 (stereo not given in full) | -47% (active)
Cc1ccc(CCCC(=O)O)c(C)c1 | 98.3% (inactive)
O=C(NC1CCNCC1)c1[nH]ncc1NC(=O)c1c(Cl)cccc1Cl | -31.8% (active)
CCn1cc(C2NC(=O)c3cc(F)ccc3N2)c2cccc(Cl)c21 (stereo not given) | -50% (active)
Cc1ccc(C2=NN3C(C2)c2cc(Br)ccc2OC32CCN(Cc3ccccc3)CC2)o1 (stereo not given) | 90.4% (inactive)
CC(C)COCC(CN(Cc1ccccc1)c1ccccc1)N1CCCC1 (stereo not given) | 82.4% (inactive)
CC(=O)Nc1scc[n+]1Cc1ccccc1 | 55.3% (inactive)
CC1(C)CC(OCCCC[P+](c2ccccc2)(c2ccccc2)c2ccccc2)CC(C)(C)N1O | -37.4% (active)
N#Cc1cccc(OCc2nc(N)nc(N)c2-c2ccc(Cl)c(Cl)c2)c1 | 29.8% (inactive)
CCOCCNc1ccc(S(=O)(=O)c2ccc(N)cc2)cc1N | 107% (inactive)
N#Cc1ccc(O)c(C2=NCC(c3ccccc3)O2)c1 (stereo not given) | 14.5% (inactive)
OC(CCCCCCCCC(O)CN1CCc2ccccc2C1)CN1CCc2ccccc2C1 (stereo not given) | 95.1% (inactive)
C=C(C)[C@H]1CC/C(C)=C/CC[C@]2(C)O[C@H]2CC/C(COC(=O)[C@@H](OC(C)=O)[C@H](NC(=O)c2ccccc2)c2ccccc2)=C\[C@@H]1O | 91% (inactive)
Nc1nc2ccc(-c3nc4ccc5[nH]ncc5c4c4c3CCC4)cc2s1 | 30.2% (inactive)
CSc1ccc(-c2cc(-c3ccc(NC(=O)CCCN4CCCC4)cc3)nc(-c3ccc(NC(=O)CCCN4CCCC4)cc3)c2)cc1 | 60.8% (inactive)
CC(C)(Sc1cc(C(C)(C)C)c(OC(=O)CCCC(=O)O)c(C(C)(C)C)c1)Sc1cc(C(C)(C)C)c(OC(=O)CCCC(=O)O)c(C(C)(C)C)c1 | -22.6% (active)
CCSc1nc2scc(C)c2c(=O)[nH]1 | 99.8% (inactive)
CCn1c(CSc2nc3ccccc3c(=O)n2CCc2ccccc2)n[nH]c1=S | 90.9% (inactive)
COc1ccc(C(=O)/C=C/c2ccc(/C=C/c3cc(OC)c(OC)c(OC)c3)cc2)cc1 | 21.5% (inactive)
S=c1[nH]nc2sc3ccccc3n12 | 107% (inactive)
